Reference: PubChem BioAssay (NCATS)
Results filed as inconclusive are left out. Where a call stands in place of a potency, no number is given. Calls of active or inactive are those of the source. Unless noted, the call rests on the fitted dose curve; in most records, active means well fitted curve in the direction sought with a large enough effect; inconclusive means small, poorly fitted or top-dose-only effect, or another doubt; inactive means no such curve, though single readings can be large; an effect the other way counts as inactive or inconclusive.

Tests used:
[1] = qHTS assay for measurement of the activity of small molecule inhibitors on Zika virus induced Caspase-3 activity in human iPSC derived neural progenitor cells (hNPCs) (AID 1224857); further: nearly all actives have a fitted effect of over 65% in size
Method in brief: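 Caspase-3/7 induction by a 6-hour ZIKV infection was quantified with a luminescent Caspase-Glo 3/7 reagent incubated 30 minutes at room temperature. Compounds were preincubated with hNPCs for 1 hour; inhibition was calculated against uninfected and infected control wells.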

[2] = qHTS assay for measurement of the activity of small molecule inhibitors on Zika virus induced Caspase-3 activity in human astrocytoma cells (AID 1224859)
Method in brief: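 In SNB-19 cells plated at 250 cells/well and grown 16-20 h, compounds were applied 1 h before ZIKV (2 FFU/cell). Six hours later caspase-3/7 luminescence was recorded.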

[3] = qHTS assay to identify small molecule inhibitors of chordoma cells - UCH-1 (AID 1259355); further: nearly all actives have a fitted effect of over 55% in size; further: potency means the concentration at half of the fitted maximal effect
Method in brief: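 Seed 800 cells per well; incubate overnight at 37 C, 5% CO2. Add test compounds (15 concentrations), then the auranofin–topoisomerase-agent combination. Incubate 48hr, add CellTiter-Glo, wait 30min, read luminescence.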

[4] = qHTS assay to identify small molecule inhibitors of chordoma cells - UCH-2 (AID 1259356)
[5] = NS1 protein of Zika virus - qHTS assay to identify small molecule inhibitors in human HEK 293 cells (AID 1347053); further: nearly all actives have a fitted effect of over 55% in size
Method in brief: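 HEK 293 cells, seeded 20 h at 37 C, were pretreated with compound 1 h, then infected with ZIKV MR766 (MOI = 0.5) for 24 h. NS1 was read by TR-FRET with two anti-NS1 antibodies, normalized to uninfected and infected wells.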

[6] = qHTS profiling of the MIPE4 collection as inhibitors of Plasmodium falciparum (DD2) proliferation (AID 743345; call rule not given here); conditions: P. falciparum Dd2 in erythrocytes, SYBR Green DNA, 72 h; at 28.5 µM (top of the series) unless noted
Method in brief: (§1)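 Erythrocytes infected with P. falciparum (0.3% parasitemia, 2.5% hematocrit) incubated with compounds 72 h at 37 C, 5% CO2. Lysis with saponin/Triton buffer containing SYBR Green I, overnight at room temperature in the dark; DNA fluorescence (485/535 nm) normalised to 0.29 uM artemisinin and DMSO.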

[7] = qHTS profiling of the MIPE4 collection as inhibitors of Plasmodium falciparum (DD2) proliferation (Rep 2) (AID 743346; call rule not given here); conditions: P. falciparum Dd2 in erythrocytes, SYBR Green DNA, 72 h; at 28.5 µM (top of the series) unless noted
Method in brief: as §1

[8] = qHTS profiling of the MIPE4 collection as inhibitors of Plasmodium falciparum (HB3) proliferation (AID 743347; call rule not given here); conditions: P. falciparum HB3 in erythrocytes, SYBR Green DNA, 72 h; at 28.5 µM (top of the series) unless noted
Method in brief: as §1

[9] = P-glycoprotein substrates identified in KB-8-5-11 adenocarcinoma cell line, qHTS therapeutic library screen (AID 1346987); further: nearly all actives have a fitted effect of over 65% in size; further: potency means the concentration at half of the fitted maximal effect
Method in brief: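 KB-8-5-11, a colchicine-selected P-gp-overexpressing KB-3-1 subline, was grown without colchicine for the assay. Cells were seeded at 500 cells/well, dosed in concentration-response and incubated 72 h at 37 degree C, 5% CO2. Viability was read by CellTiter-Glo luminescence.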

[10] = P-glycoprotein substrates identified in KB-3-1 adenocarcinoma cell line, qHTS therapeutic library screen (AID 1346986); conditions: KB-3-1 parental cells viability, CellTiter-Glo, 72 h; at 44.5 µM (top of the series); further: nearly all actives have a fitted effect of over 60% in size
Method in brief: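 Cells seeded 500/well in DMEM/10% FCS; compounds pinned in dose-response; 72 h incubation; CellTiter-Glo added, 5 min, luminescence. KB-8-5-11 run ±tariquidar to test reversal of P-gp resistance.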

[11] = target: Atrial natriuretic peptide receptor 1 (Homo sapiens) (UniProt P16066); assay: Natriuretic polypeptide receptor (hNpr1) antagonism - Pilot screen (AID 1347049; calls by dose curve;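 further: agonist-evoked cGMP luminescence read 20 min after hNppA addition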)
Sequence of Atrial natriuretic peptide receptor 1 (Homo sapiens) (P16066 whole entry, looked up): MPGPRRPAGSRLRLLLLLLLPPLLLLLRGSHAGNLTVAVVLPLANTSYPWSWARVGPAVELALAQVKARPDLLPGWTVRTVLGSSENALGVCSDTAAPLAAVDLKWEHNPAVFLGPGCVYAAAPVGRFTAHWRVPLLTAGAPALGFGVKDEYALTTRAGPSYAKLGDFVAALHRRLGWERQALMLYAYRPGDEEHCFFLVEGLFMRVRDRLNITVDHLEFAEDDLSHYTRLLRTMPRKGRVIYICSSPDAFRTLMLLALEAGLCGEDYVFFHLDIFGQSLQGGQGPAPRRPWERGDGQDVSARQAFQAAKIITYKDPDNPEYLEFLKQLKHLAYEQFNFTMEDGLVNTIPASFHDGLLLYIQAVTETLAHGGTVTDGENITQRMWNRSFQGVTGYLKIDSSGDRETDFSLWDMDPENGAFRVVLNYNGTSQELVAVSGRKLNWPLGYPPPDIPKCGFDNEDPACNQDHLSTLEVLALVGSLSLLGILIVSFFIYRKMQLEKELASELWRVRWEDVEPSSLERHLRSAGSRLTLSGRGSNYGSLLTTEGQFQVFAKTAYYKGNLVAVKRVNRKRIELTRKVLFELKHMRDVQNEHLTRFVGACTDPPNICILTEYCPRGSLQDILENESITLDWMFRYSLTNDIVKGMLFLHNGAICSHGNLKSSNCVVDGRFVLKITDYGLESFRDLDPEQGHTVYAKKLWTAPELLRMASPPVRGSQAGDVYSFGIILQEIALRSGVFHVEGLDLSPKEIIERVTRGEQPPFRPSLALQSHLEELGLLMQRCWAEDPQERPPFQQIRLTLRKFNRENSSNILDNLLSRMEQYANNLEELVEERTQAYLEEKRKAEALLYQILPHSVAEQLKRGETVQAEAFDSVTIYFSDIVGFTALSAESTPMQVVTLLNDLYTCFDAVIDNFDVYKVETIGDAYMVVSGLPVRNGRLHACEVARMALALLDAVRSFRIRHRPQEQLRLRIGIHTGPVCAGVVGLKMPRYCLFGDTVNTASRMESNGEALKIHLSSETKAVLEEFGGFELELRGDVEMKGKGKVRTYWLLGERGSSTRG
Method in brief: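 Readout is cGMP-driven firefly luciferase luminescence in HEK293 cells carrying hNpr1 and a PDE5-domain GloSensor, read before and 20 min after 0.1 nM hNppA stimulation. Cells had 2% substrate reagent for 2 h and test compound for 30 min.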

[12] = target: Atrial natriuretic peptide receptor 2 (Homo sapiens) (UniProt P20594); assay: Natriuretic polypeptide receptor (hNpr2) antagonism - Pilot subtype selectivity assay (AID 1347050; calls by dose curve)
Sequence of Atrial natriuretic peptide receptor 2 (Homo sapiens) (P20594 whole entry, looked up): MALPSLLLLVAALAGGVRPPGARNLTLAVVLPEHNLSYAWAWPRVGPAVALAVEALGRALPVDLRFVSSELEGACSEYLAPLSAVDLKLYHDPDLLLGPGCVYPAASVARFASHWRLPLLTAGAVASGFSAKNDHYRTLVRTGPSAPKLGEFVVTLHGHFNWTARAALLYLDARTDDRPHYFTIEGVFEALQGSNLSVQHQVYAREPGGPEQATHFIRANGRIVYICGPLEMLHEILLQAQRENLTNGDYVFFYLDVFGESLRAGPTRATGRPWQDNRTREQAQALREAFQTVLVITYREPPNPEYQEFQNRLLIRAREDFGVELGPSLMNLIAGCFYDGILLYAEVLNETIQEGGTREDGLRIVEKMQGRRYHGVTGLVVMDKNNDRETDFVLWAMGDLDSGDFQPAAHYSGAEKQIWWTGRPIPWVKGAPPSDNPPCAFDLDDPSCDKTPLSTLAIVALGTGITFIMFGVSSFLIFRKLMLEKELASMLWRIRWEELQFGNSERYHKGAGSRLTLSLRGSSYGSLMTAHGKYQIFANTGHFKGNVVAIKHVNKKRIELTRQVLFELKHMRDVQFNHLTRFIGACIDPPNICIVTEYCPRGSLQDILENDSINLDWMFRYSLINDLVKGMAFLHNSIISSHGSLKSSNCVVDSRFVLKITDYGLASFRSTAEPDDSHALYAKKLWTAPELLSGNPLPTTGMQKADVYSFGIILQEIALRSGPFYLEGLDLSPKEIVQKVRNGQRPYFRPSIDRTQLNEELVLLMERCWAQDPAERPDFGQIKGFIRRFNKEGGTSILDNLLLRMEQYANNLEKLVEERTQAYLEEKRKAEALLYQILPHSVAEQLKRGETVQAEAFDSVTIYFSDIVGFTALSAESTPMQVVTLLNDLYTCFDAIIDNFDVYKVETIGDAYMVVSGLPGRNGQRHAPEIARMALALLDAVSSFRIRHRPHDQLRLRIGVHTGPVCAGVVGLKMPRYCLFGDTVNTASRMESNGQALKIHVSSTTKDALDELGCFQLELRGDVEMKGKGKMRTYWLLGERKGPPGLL
Method in brief: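 Pilot selectivity screen against hNpr2: HEK293 cGMP-sensor cells are treated with LOPAC1280 compounds, then with hNppC peptide at 1 nM final. The cGMP-driven luminescence change over 20 min at room temperature is the read-out.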

[13] = Natriuretic polypeptide receptor (hNpr1) antagonism - Pilot counterscreen GloSensor control cell line (AID 1347045; calls by dose curve)
Method in brief: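 HEK293 cGMP GloSensor cells preloaded 2 h with 2% GloSensor reagent, then compound 30 min before baseline luminescence read. Stimulated with 50 uM sodium nitroprusside, 20 min at room temperature, then read again; counterscreen for Npr1 antagonism.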

[14] = target: Tyrosine-protein phosphatase non-receptor type substrate 1 (Homo sapiens) + Leukocyte surface antigen CD47 (Homo sapiens) (UniProt P78324+Q08722); assay: CD47-SIRPalpha protein protein interaction - LANCE assay qHTS validation (AID 1347057; active means well fitted curve in the direction sought with a large enough effect in the signal ratio, with a control signal flat, not every such curve was filed as active; the % refers to the signal ratio)
Sequence of Tyrosine-protein phosphatase non-receptor type substrate 1 (Homo sapiens) + Leukocyte surface antigen CD47 (Homo sapiens) (P78324 whole entry, looked up): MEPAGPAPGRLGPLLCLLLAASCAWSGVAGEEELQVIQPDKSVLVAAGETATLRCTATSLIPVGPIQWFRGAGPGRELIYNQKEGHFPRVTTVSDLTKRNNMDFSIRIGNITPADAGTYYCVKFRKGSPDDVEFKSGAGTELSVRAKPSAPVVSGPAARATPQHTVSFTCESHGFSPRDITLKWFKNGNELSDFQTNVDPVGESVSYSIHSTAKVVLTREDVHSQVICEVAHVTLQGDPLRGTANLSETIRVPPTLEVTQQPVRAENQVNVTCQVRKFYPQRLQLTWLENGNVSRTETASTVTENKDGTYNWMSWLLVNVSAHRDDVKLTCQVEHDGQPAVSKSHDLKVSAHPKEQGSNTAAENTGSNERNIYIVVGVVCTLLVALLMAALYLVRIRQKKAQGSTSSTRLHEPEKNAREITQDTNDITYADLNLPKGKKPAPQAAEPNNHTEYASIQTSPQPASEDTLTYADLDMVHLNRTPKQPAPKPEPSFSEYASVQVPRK
Sequence of Tyrosine-protein phosphatase non-receptor type substrate 1 (Homo sapiens) + Leukocyte surface antigen CD47 (Homo sapiens) (Q08722 whole entry, looked up): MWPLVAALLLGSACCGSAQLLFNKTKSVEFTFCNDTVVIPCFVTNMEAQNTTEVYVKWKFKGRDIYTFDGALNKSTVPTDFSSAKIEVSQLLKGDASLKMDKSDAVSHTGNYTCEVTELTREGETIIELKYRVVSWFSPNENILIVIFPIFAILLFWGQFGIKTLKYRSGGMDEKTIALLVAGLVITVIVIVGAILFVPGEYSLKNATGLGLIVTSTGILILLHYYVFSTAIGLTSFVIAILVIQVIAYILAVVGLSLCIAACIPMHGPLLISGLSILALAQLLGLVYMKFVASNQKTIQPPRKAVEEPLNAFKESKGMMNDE
Method in brief: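 First, His-tagged CD47 and Eu-labelled anti-His antibody met the compound for 30 min; next, site-specifically biotinylated SIRPalpha was added for 30 min; finally streptavidin-APC was added before reading the TR-FRET ratio.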

## CCOC(=O)n1ccn(C)c1=S
[1]
  outcome: inactive
[2]
  outcome: inactive
[3]
  Potency: inactive
[4]
  Potency: inactive
[5]
  Potency: inactive

## NCCCC[C@H](N[C@@H](CCc1ccccc1)C(=O)O)C(=O)N1CCC[C@H]1C(=O)O
[1]
  outcome: inactive
[2]
  outcome: inactive
[3]
  Potency: inactive
[4]
  Potency: inactive
[5]
  Potency: inactive

## CCN1CCC[C@H]1CNC(=O)c1c(OC)ccc(Br)c1OC
[1]
  outcome: inactive
[2]
  outcome: inactive
[3]
  Potency: inactive
[4]
  Potency: inactive
[5]
  Potency: inactive

## CN1CCN(CCCN2c3ccccc3Sc3ccc(S(=O)(=O)N(C)C)cc32)CC1
[6]
  parasite growth remaining, % of DMSO control (lower = more inhibition): 44% [at 9.64 µM]
[7]
  parasite growth, % of control (lower = inhibition): 48.8% [at 9.64 µM]
[8]
  growth, % of control: 68.8% [at 9.64 µM]
[1]
  outcome: inactive
[2]
  outcome: inactive
[3]
  Potency: inactive
[4]
  Potency: inactive
[5]
  Potency: inactive

## CC/C(=C(/CC)c1ccc(O)cc1)c1ccc(O)cc1
[1]
  outcome: inactive
[2]
  outcome: inactive
[3]
  Potency: inactive
[4]
  Potency: inactive
[5]
  Potency: inactive

## CCCCOc1ccc(OCCCN2CCOCC2)cc1
[1]
  outcome: inactive
[2]
  outcome: inactive
[3]
  Potency: inactive
[4]
  Potency: inactive
[5]
  Potency: inactive

## C[C@]12CC[C@H]3[C@@H](CCC4=CC(=O)CC[C@@]43C)[C@@H]1CC[C@@H]2C(=O)CO
[1]
  outcome: inactive
[2]
  outcome: inactive
[3]
  Potency: inactive
[4]
  Potency: inactive
[5]
  Potency: inactive

## CCCCCCC[N+](CC)(CC)CCCCc1ccc(Cl)cc1
[1]
  outcome: inactive
[2]
  outcome: inactive
[3]
  Potency: inactive
[9]
  Potency: inactive

## Nc1nc2ncc(CNc3ccc(C(=O)N[C@@H](CCC(=O)O)C(=O)O)cc3)nc2c(=O)[nH]1
[1]
  outcome: inactive
[2]
  outcome: inactive
[3]
  Potency: inactive
[4]
  Potency: inactive
[5]
  Potency: inactive

## O=C(N/N=C/c1ccccc1O)c1ccncc1
[1]
  outcome: inactive
[2]
  outcome: inactive
[3]
  Potency: inactive
[9]
  Potency: inactive

## CC1=C(C(=O)OC(C)C)C(c2cccc([N+](=O)[O-])c2)C(C(=O)OC2CN(C(c3ccccc3)c3ccccc3)C2)=C(N)N1 (stereo not given)
[6]
  parasite growth remaining, % of DMSO control (lower = more inhibition): 7.73%
[7]
  parasite growth, % of control (lower = inhibition): 24.4%
[8]
  growth, % of control: 9.79%
[1]
  outcome: inactive
[2]
  outcome: inactive
[3]
  Potency: inactive
[4]
  Potency: inactive

## Cc1cccc(C)c1NC(=O)CN1CCN(CCCC(c2ccc(F)cc2)c2ccc(F)cc2)CC1
[6]
  parasite growth remaining, % of DMSO control (lower = more inhibition): 52.4%
[7]
  parasite growth, % of control (lower = inhibition): 19.6%
[8]
  growth, % of control: 8.04%
[1]
  outcome: inactive
[2]
  outcome: inactive
[3]
  Potency: inactive
[4]
  Potency: inactive
[5]
  Potency: inactive

## NCCC(O)(P(=O)(O)O)P(=O)(O)O
[1]
  outcome: inactive
[2]
  outcome: inactive
[3]
  Potency: inactive
[4]
  Potency: inactive
[5]
  Potency: inactive

## CN(C)CC/C=C1/c2ccccc2COc2ccc(CC(=O)O)cc21
[1]
  outcome: inactive
[2]
  outcome: inactive
[3]
  Potency: inactive
[9]
  Potency: inactive
[5]
  Potency: inactive

## Cc1ccnc(NS(=O)(=O)c2ccc(N)cc2)n1
[1]
  outcome: inactive
[2]
  outcome: inactive
[3]
  Potency: inactive
[4]
  Potency: inactive
[5]
  Potency: inactive

## CC1=C(C(=O)O)N2C(=O)[C@@H](NC(=O)[C@H](N)c3ccc(O)cc3)[C@H]2SC1
[1]
  outcome: inactive
[2]
  outcome: inactive
[3]
  Potency: inactive
[4]
  Potency: inactive
[5]
  Potency: inactive

## Cc1cccn2c(=O)c(-c3nnn[nH]3)cnc12
[1]
  outcome: inactive
[2]
  outcome: inactive
[3]
  Potency: inactive
[4]
  Potency: inactive
[5]
  Potency: inactive

## COc1ccc(CCN2CCC(Nc3nc4ccccc4n3Cc3ccc(F)cc3)CC2)cc1
[1]
  outcome: inactive
[2]
  outcome: inactive
[3]
  Potency: 31.6 µM (active)
[9]
  Potency: 20.6 µM (active)

## O=c1[nH]c(=O)n([C@H]2C[C@H](O)[C@@H](CO)O2)cc1C(F)(F)F
[1]
  outcome: inactive
[2]
  outcome: inactive
[3]
  Potency: inactive
[4]
  Potency: inactive
[5]
  Potency: inactive

## COc1cc(-c2ccc(=O)[nH]n2)ccc1OC(F)F
[1]
  outcome: inactive
[2]
  outcome: inactive
[3]
  Potency: inactive
[9]
  Potency: 0.116 µM (active)
[5]
  Potency: inactive

## CC[C@@H](CO)NCCN[C@@H](CC)CO
[6]
  parasite growth remaining, % of DMSO control (lower = more inhibition): 106%
[7]
  parasite growth, % of control (lower = inhibition): 68.5%
[8]
  growth, % of control: 106%
[1]
  outcome: inactive
[2]
  outcome: inactive
[3]
  Potency: inactive
[4]
  Potency: inactive
[5]
  Potency: inactive

## Cc1c(F)c(N2CCNC(C)C2)cc2c1c(=O)c(C(=O)O)cn2C1CC1 (stereo not given)
[1]
  outcome: inactive
[2]
  outcome: inactive
[3]
  Potency: inactive
[4]
  Potency: inactive
[5]
  Potency: inactive

## CC(=O)OCC(=O)[C@@]1(O)[C@H](C)C[C@H]2[C@@H]3CCC4=CC(=O)C=C[C@]4(C)[C@@]3(F)[C@@H](O)C[C@@]21C
[1]
  outcome: inactive
[2]
  outcome: inactive
[4]
  Potency: inactive
[10]
  outcome: inactive
[9]
  Potency: inactive
[5]
  Potency: inactive

## COc1cc(NS(C)(=O)=O)ccc1Nc1c2ccccc2nc2ccccc12
[1]
  outcome: inactive
[2]
  outcome: inactive
[3]
  Potency: 28.2 µM (active)
[11]
  outcome: inactive
[12]
  outcome: inactive

## C[C@H]1[C@H](NC(=O)/C(=N/OC(C)(C)C(=O)O)c2csc(N)n2)C(=O)N1S(=O)(=O)O (stereo in doubt)
[1]
  outcome: inactive
[2]
  outcome: inactive
[3]
  Potency: inactive
[5]
  Potency: inactive

## CCCn1c(=O)[nH]c(=O)c2[nH]cnc21
[1]
  outcome: inactive
[2]
  outcome: inactive
[3]
  Potency: inactive
[13]
  outcome: inactive
[11]
  outcome: inactive
[12]
  outcome: inactive
[5]
  Potency: inactive
[14]
  outcome: inactive

## CC(C)NC[C@@H](O)COc1cccc2ccccc12
[1]
  outcome: inactive
[2]
  outcome: inactive
[3]
  Potency: inactive
[9]
  Potency: inactive
[5]
  Potency: inactive

## O=c1c(-c2ccccc2)c1-c1ccccc1
[1]
  outcome: inactive
[2]
  outcome: inactive
[4]
  Potency: inactive

## CCOC(=O)[C@H](CCc1ccccc1)N[C@@H](C)C(=O)N1Cc2ccccc2C[C@H]1C(=O)O
[1]
  outcome: inactive
[2]
  outcome: inactive
[3]
  Potency: inactive
[9]
  Potency: inactive
[5]
  Potency: inactive

## CCCSS/C(CCO)=C(\C)N(C=O)Cc1cnc(C)nc1N
[1]
  outcome: inactive
[2]
  outcome: inactive
[3]
  Potency: inactive
[9]
  Potency: inactive
[5]
  Potency: inactive

## CC(=O)CC(c1ccc([N+](=O)[O-])cc1)c1c(O)c2ccccc2oc1=O (stereo not given)
[1]
  outcome: inactive
[2]
  outcome: inactive
[3]
  Potency: inactive
[5]
  Potency: inactive

## CCCOC(C(=O)OC1CCN(C)CC1)(c1ccccc1)c1ccccc1
[1]
  outcome: inactive
[2]
  outcome: inactive
[3]
  Potency: inactive
[5]
  Potency: inactive

## CCCC(=O)Nc1ccc(OCC(O)CNC(C)C)c(C(C)=O)c1 (stereo not given)
[1]
  outcome: inactive
[2]
  outcome: inactive
[3]
  Potency: inactive
[5]
  Potency: inactive

## CCCCCCCCCCCCCCCCOP(=O)([O-])OCC[N+](C)(C)C
[1]
  outcome: inactive
[2]
  outcome: inactive
[3]
  Potency: inactive
[5]
  Potency: inactive
